# Paper PMC11062922 (Nature Chemical Biology, 2023)
# Like-named read-outs stand apart in the source and are kept apart here.
# What was measured:
# Conditions in all cases: read-out: apparent Kd, n = 1
# [1] = test system: PRKAA1
# [2] = test system: PRKAG1
# [3] = test system: PRKAG2
# [4] = test system: PRKD1
# [5] = compound concentrations:100 nM and 1000 nM (sheet 'Lestaurtinib' of Supplementary Table 1),run:Lestaurtinib_02367_R3,Plate:MR003
# [6] = compound concentrations:100 nM and 1000 nM (sheet 'Lestaurtinib' of Supplementary Table 1),run:Lestaurtinib_02381_R1,Plate:MR004
# [7] = compound concentrations:100 nM and 1000 nM (sheet 'Lestaurtinib' of Supplementary Table 1),run:Lestaurtinib_02381_R3,Plate:MR004
# [8] = compound concentrations:100 nM and 1000 nM (sheet 'Lestaurtinib' of Supplementary Table 1),run:Lestaurtinib_02422_R1,Plate:MR006
# [9] = compound concentrations:100 nM and 1000 nM (sheet 'Lestaurtinib' of Supplementary Table 1),run:Lestaurtinib_02437_R3,Plate:MR007
# [10] = compound concentrations:100 nM and 1000 nM (sheet 'Lestaurtinib' of Supplementary Table 1),run:Lestaurtinib_02438_R3,Plate:MR008
# [11] = compound concentrations:100 nM and 1000 nM (sheet 'Lestaurtinib' of Supplementary Table 1),run:Lestaurtinib_02443_R3,Plate:MR009
# [12] = compound concentrations:100 nM and 1000 nM (sheet 'Lestaurtinib' of Supplementary Table 1),run:Lestaurtinib_02473_R2,Plate:MR010
# [13] = compound concentrations:100 nM and 1000 nM (sheet 'Lestaurtinib' of Supplementary Table 1),run:Lestaurtinib_02473_R3,Plate:MR010
# [14] = compound concentrations:100 nM and 1000 nM (sheet 'Lestaurtinib' of Supplementary Table 1),run:Lestaurtinib_02482_R2,Plate:MR011
# [15] = compound concentrations:100 nM and 1000 nM (sheet 'Lestaurtinib' of Supplementary Table 1),run:Lestaurtinib_02487_R1,Plate:MR012
# [16] = compound concentrations:100 nM and 1000 nM (sheet 'Lestaurtinib' of Supplementary Table 1),run:Lestaurtinib_02566_R3,Plate:MR014
# [17] = compound concentrations:100 nM and 1000 nM (sheet 'Lestaurtinib' of Supplementary Table 1),run:Lestaurtinib_02584_R2,Plate:MR017
# [18] = compound concentrations:100 nM and 1000 nM (sheet 'Lestaurtinib' of Supplementary Table 1),run:Lestaurtinib_02606_R2,Plate:MR019
# [19] = compound concentrations:100 nM and 1000 nM (sheet 'Lestaurtinib' of Supplementary Table 1),run:Lestaurtinib_02624_R3,Plate:MR020
# [20] = compound concentrations:100 nM and 1000 nM (sheet 'Lestaurtinib' of Supplementary Table 1),run:Lestaurtinib_02748_R1,Plate:MR024
# [21] = compound concentrations:100 nM and 1000 nM (sheet 'Lestaurtinib' of Supplementary Table 1),run:Lestaurtinib_02752_R3,Plate:MR025
# [22] = compound concentrations:100 nM and 1000 nM (sheet 'Lestaurtinib' of Supplementary Table 1),run:Lestaurtinib_02768_R3,Plate:MR028
# [23] = compound concentrations:100 nM and 1000 nM (sheet 'Lestaurtinib' of Supplementary Table 1),run:Lestaurtinib_02896_R3,Plate:MR030
# [24] = compound concentrations:100 nM and 1000 nM (sheet 'Lestaurtinib' of Supplementary Table 1),run:Lestaurtinib_03172_R1,Plate:MR031
# [25] = compound concentrations:100 nM and 1000 nM (sheet 'Lestaurtinib' of Supplementary Table 1),run:Lestaurtinib_02364_R3,Plate:MR002
# [26] = compound concentrations:100 nM and 1000 nM (sheet 'Lestaurtinib' of Supplementary Table 1),run:Lestaurtinib_02407_R1,Plate:MR005
# [27] = compound concentrations:100 nM and 1000 nM (sheet 'Lestaurtinib' of Supplementary Table 1),run:Lestaurtinib_02407_R3,Plate:MR005
substance,measurement,setting,value
Lestaurtinib,potency estimated from few doses,[1]; [5],951 nM
same,potency estimated from few doses,[1]; [6],919 nM
same,potency estimated from few doses,"[1]; compound concentrations:100 nM and 1000 nM (sheet 'Lestaurtinib' of Supplementary Table 1),run:Lestaurtinib_02381_R2,Plate:MR004",900 nM
same,potency estimated from few doses,[1]; [7],952 nM
same,potency estimated from few doses,[1]; [8],741 nM
same,potency estimated from few doses,[1]; [9],79.1 nM
same,potency estimated from few doses,"[1]; compound concentrations:100 nM and 1000 nM (sheet 'Lestaurtinib' of Supplementary Table 1),run:Lestaurtinib_02438_R1,Plate:MR008",898 nM
same,potency estimated from few doses,[1]; [10],1600 nM
same,potency estimated from few doses,[1]; [11],762 nM
same,potency estimated from few doses,[1]; [12],944 nM
same,potency estimated from few doses,[1]; [13],74.3 nM
same,potency estimated from few doses,"[1]; compound concentrations:100 nM and 1000 nM (sheet 'Lestaurtinib' of Supplementary Table 1),run:Lestaurtinib_02482_R1,Plate:MR011",1130 nM
same,potency estimated from few doses,[1]; [14],1490 nM
same,potency estimated from few doses,[1]; [15],253 nM
same,potency estimated from few doses,"[1]; compound concentrations:100 nM and 1000 nM (sheet 'Lestaurtinib' of Supplementary Table 1),run:Lestaurtinib_02487_R3,Plate:MR012",737 nM
same,potency estimated from few doses,[1]; [16],1310 nM
same,potency estimated from few doses,"[1]; compound concentrations:100 nM and 1000 nM (sheet 'Lestaurtinib' of Supplementary Table 1),run:Lestaurtinib_02572_R1,Plate:MR015",904 nM
same,potency estimated from few doses,[1]; [17],1310 nM
same,potency estimated from few doses,[1]; [18],1490 nM
same,potency estimated from few doses,[1]; [19],1310 nM
same,potency estimated from few doses,"[1]; compound concentrations:100 nM and 1000 nM (sheet 'Lestaurtinib' of Supplementary Table 1),run:Lestaurtinib_02724_R3,Plate:MR021",883 nM
same,potency estimated from few doses,[1]; [20],858 nM
same,potency estimated from few doses,"[1]; compound concentrations:100 nM and 1000 nM (sheet 'Lestaurtinib' of Supplementary Table 1),run:Lestaurtinib_02748_R2,Plate:MR024",956 nM
same,potency estimated from few doses,"[1]; compound concentrations:100 nM and 1000 nM (sheet 'Lestaurtinib' of Supplementary Table 1),run:Lestaurtinib_02752_R1,Plate:MR025",1360 nM
same,potency estimated from few doses,[1]; [21],1210 nM
same,potency estimated from few doses,"[1]; compound concentrations:100 nM and 1000 nM (sheet 'Lestaurtinib' of Supplementary Table 1),run:Lestaurtinib_02766_R1,Plate:MR027",1580 nM
same,potency estimated from few doses,"[1]; compound concentrations:100 nM and 1000 nM (sheet 'Lestaurtinib' of Supplementary Table 1),run:Lestaurtinib_02766_R3,Plate:MR027",1320 nM
same,potency estimated from few doses,"[1]; compound concentrations:100 nM and 1000 nM (sheet 'Lestaurtinib' of Supplementary Table 1),run:Lestaurtinib_02768_R1,Plate:MR028",932 nM
same,potency estimated from few doses,[1]; [22],921 nM
same,potency estimated from few doses,"[1]; compound concentrations:100 nM and 1000 nM (sheet 'Lestaurtinib' of Supplementary Table 1),run:Lestaurtinib_02896_R1,Plate:MR030",784 nM
same,potency estimated from few doses,"[1]; compound concentrations:100 nM and 1000 nM (sheet 'Lestaurtinib' of Supplementary Table 1),run:Lestaurtinib_02896_R2,Plate:MR030",1130 nM
same,potency estimated from few doses,[1]; [23],931 nM
same,potency estimated from few doses,[1]; [24],1570 nM
same,potency estimated from few doses,"[1]; compound concentrations:100 nM and 1000 nM (sheet 'Lestaurtinib' of Supplementary Table 1),run:Lestaurtinib_03172_R2,Plate:MR031",1330 nM
same,potency estimated from few doses,"[2]; compound concentrations:100 nM and 1000 nM (sheet 'Lestaurtinib' of Supplementary Table 1),run:Lestaurtinib_02339_R2,Plate:MR001",584 nM
same,potency estimated from few doses,"[2]; compound concentrations:100 nM and 1000 nM (sheet 'Lestaurtinib' of Supplementary Table 1),run:Lestaurtinib_02339_R3,Plate:MR001",531 nM
same,potency estimated from few doses,[2]; [25],1000 nM
same,potency estimated from few doses,[2]; [5],887 nM
same,potency estimated from few doses,[2]; [6],712 nM
same,potency estimated from few doses,[2]; [7],611 nM
same,potency estimated from few doses,[2]; [26],924 nM
same,potency estimated from few doses,"[2]; compound concentrations:100 nM and 1000 nM (sheet 'Lestaurtinib' of Supplementary Table 1),run:Lestaurtinib_02407_R2,Plate:MR005",928 nM
same,potency estimated from few doses,[2]; [27],1150 nM
same,potency estimated from few doses,[2]; [8],131 nM
same,potency estimated from few doses,"[2]; compound concentrations:100 nM and 1000 nM (sheet 'Lestaurtinib' of Supplementary Table 1),run:Lestaurtinib_02437_R2,Plate:MR007",1340 nM
same,potency estimated from few doses,[2]; [9],83.7 nM
same,potency estimated from few doses,[2]; [10],1600 nM
same,potency estimated from few doses,[2]; [11],935 nM
same,potency estimated from few doses,[2]; [12],859 nM
same,potency estimated from few doses,[2]; [13],835 nM
same,potency estimated from few doses,[2]; [14],1580 nM
same,potency estimated from few doses,[2]; [15],365 nM
same,potency estimated from few doses,[2]; [16],79.5 nM
same,potency estimated from few doses,"[2]; compound concentrations:100 nM and 1000 nM (sheet 'Lestaurtinib' of Supplementary Table 1),run:Lestaurtinib_02584_R1,Plate:MR017",798 nM
same,potency estimated from few doses,[2]; [17],936 nM
same,potency estimated from few doses,"[2]; compound concentrations:100 nM and 1000 nM (sheet 'Lestaurtinib' of Supplementary Table 1),run:Lestaurtinib_02601_R1,Plate:MR018",963 nM
same,potency estimated from few doses,[2]; [18],1240 nM
same,potency estimated from few doses,"[2]; compound concentrations:100 nM and 1000 nM (sheet 'Lestaurtinib' of Supplementary Table 1),run:Lestaurtinib_02624_R2,Plate:MR020",876 nM
same,potency estimated from few doses,[2]; [19],1320 nM
same,potency estimated from few doses,"[2]; compound concentrations:100 nM and 1000 nM (sheet 'Lestaurtinib' of Supplementary Table 1),run:Lestaurtinib_02748_R3,Plate:MR024",1790 nM
same,potency estimated from few doses,"[2]; compound concentrations:100 nM and 1000 nM (sheet 'Lestaurtinib' of Supplementary Table 1),run:Lestaurtinib_02752_R2,Plate:MR025",818 nM
same,potency estimated from few doses,[2]; [21],954 nM
same,potency estimated from few doses,"[2]; compound concentrations:100 nM and 1000 nM (sheet 'Lestaurtinib' of Supplementary Table 1),run:Lestaurtinib_02768_R2,Plate:MR028",1540 nM
same,potency estimated from few doses,[2]; [22],852 nM
same,potency estimated from few doses,"[2]; compound concentrations:100 nM and 1000 nM (sheet 'Lestaurtinib' of Supplementary Table 1),run:Lestaurtinib_02795_R2,Plate:MR022",1330 nM
same,potency estimated from few doses,"[2]; compound concentrations:100 nM and 1000 nM (sheet 'Lestaurtinib' of Supplementary Table 1),run:Lestaurtinib_02802_R1,Plate:MR029",1150 nM
same,potency estimated from few doses,"[2]; compound concentrations:100 nM and 1000 nM (sheet 'Lestaurtinib' of Supplementary Table 1),run:Lestaurtinib_02802_R2,Plate:MR029",1430 nM
same,potency estimated from few doses,[2]; [23],700 nM
same,potency estimated from few doses,"[2]; compound concentrations:100 nM and 1000 nM (sheet 'Lestaurtinib' of Supplementary Table 1),run:Lestaurtinib_03252_R1,Plate:MR032",744 nM
same,potency estimated from few doses,"[2]; compound concentrations:100 nM and 1000 nM (sheet 'Lestaurtinib' of Supplementary Table 1),run:Lestaurtinib_03260_R1,Plate:MR033",860 nM
same,potency estimated from few doses,"[2]; compound concentrations:100 nM and 1000 nM (sheet 'Lestaurtinib' of Supplementary Table 1),run:Lestaurtinib_03260_R2,Plate:MR033",760 nM
same,potency estimated from few doses,"[3]; compound concentrations:100 nM and 1000 nM (sheet 'Lestaurtinib' of Supplementary Table 1),run:Lestaurtinib_02367_R2,Plate:MR003",1350 nM
same,potency estimated from few doses,[3]; [5],1360 nM
same,potency estimated from few doses,[3]; [26],888 nM
same,potency estimated from few doses,[3]; [27],1340 nM
same,potency estimated from few doses,[3]; [8],629 nM
same,potency estimated from few doses,"[3]; compound concentrations:100 nM and 1000 nM (sheet 'Lestaurtinib' of Supplementary Table 1),run:Lestaurtinib_02438_R2,Plate:MR008",1210 nM
same,potency estimated from few doses,[3]; [13],1240 nM
same,potency estimated from few doses,[3]; [15],352 nM
same,potency estimated from few doses,[3]; [16],888 nM
same,potency estimated from few doses,[3]; [20],1240 nM
same,potency estimated from few doses,[3]; [24],1370 nM
same,potency estimated from few doses,[4]; [25],131 nM
same,potency estimated from few doses,"[4]; compound concentrations:100 nM and 1000 nM (sheet 'Lestaurtinib' of Supplementary Table 1),run:Lestaurtinib_02443_R2,Plate:MR009",226 nM
same,potency estimated from few doses,[4]; [11],271 nM
same,potency estimated from few doses,"[4]; compound concentrations:100 nM and 1000 nM (sheet 'Lestaurtinib' of Supplementary Table 1),run:Lestaurtinib_02473_R1,Plate:MR010",248 nM
same,potency estimated from few doses,[4]; [12],235 nM
same,potency estimated from few doses,"[4]; compound concentrations:100 nM and 1000 nM (sheet 'Lestaurtinib' of Supplementary Table 1),run:Lestaurtinib_02496_R2,Plate:MR013",47.1 nM
same,potency estimated from few doses,"[4]; compound concentrations:100 nM and 1000 nM (sheet 'Lestaurtinib' of Supplementary Table 1),run:Lestaurtinib_02566_R1,Plate:MR014",253 nM
